These results are taken from the supplement of paper PMC7695840.

For assay [1], the system named is Staphylococcus aureus MW2 delta-mecA (mecA-). The assay can be described thus: normalized GFP fluorescence (growth of mecA- strain) (fraction of control range); higher = more growth of mecA- strain. Conditions: compound concentration: 150 uM; cefoxitin: subinhibitory; fluorescent label: GFP. The method, boiled down: (§1)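 Pre-induced S. aureus MW2 cells with the gene (DsRed) and without it (GFP) were mixed 1:1 in LB holding a subinhibitory antibiotic dose set daily and grown on 150 μM compound (1.5% DMSO) in 1536-well plates, single replicate, for 20 h at 37 °C. DsRed (540/590) and GFP (485/520) readings were scaled per plate between single-strain control medians. Plates with high untreated ratios and rows with DsRed/GFP >10 were excluded.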

Assay [2] has as its system Staphylococcus aureus MW2 (mecA+). Put plainly: normalized DsRed fluorescence (growth of mecA+ strain) (fraction of control range); higher = more growth of mecA+ strain. Conditions: compound concentration: 150 uM; cefoxitin: subinhibitory; fluorescent label: DsRed. The method, boiled down: as §1

Counter-ions that a name gives are not always drawn.

As for `NCC[C@H](O)C(=O)N[C@@H]1C[C@H](N)[C@@H](O[C@H]2O[C@H](CN)[C@@H](O)[C@H](O)[C@H]2O)[C@H](O)[C@H]1O[C@H]1O[C@H](CO)[C@@H](O)[C@H](N)[C@H]1O` [Amikacin hydrate], the “normalized GFP fluorescence” value in assay [1] was 0.412. In addition, the “normalized DsRed fluorescence” value in assay [2] is 0.639.

As to `Cc1c(O)c(=O)ccn1C` [Deferiprone], in assay [1], the “normalized GFP fluorescence” value was 0.292. Moreover, the “normalized DsRed fluorescence” value in assay [2] stood at 0.96.

In the case of `CC1=NN(c2ccccc2)C(=O)C1` [Edaravone (MCI-186)], the “normalized GFP fluorescence” value in assay [1] is 0.706. Besides, the “normalized DsRed fluorescence” value in assay [2] turned out to be 0.531.

Regarding `CCC(=O)O[C@H](CC(=O)O)C[N+](C)(C)C`, in assay [1], the “normalized GFP fluorescence” value is 0.307. Besides, in assay [2], the “normalized DsRed fluorescence” value amounted to 1.23.

With `CC[N+](C)(C)Cc1ccccc1Br`, the “normalized GFP fluorescence” value in assay [1] came out at 0.178. For the same compound, the “normalized DsRed fluorescence” value in assay [2] came to 0.523.

Take `NC(=O)c1cn(Cc2c(F)cccc2F)nn1` [Rufinamide (Banzel)]: in assay [1], the “normalized GFP fluorescence” value turned out to be 0.199. Besides, the “normalized DsRed fluorescence” value in assay [2] came to 0.955.

Regarding `CC1(C)O[C@@H]2[C@@H](CO[C@@]3(COS(N)(=O)=O)OC(C)(C)O[C@@H]23)O1`, the “normalized GFP fluorescence” value in assay [1] was 0.798. Besides, the “normalized DsRed fluorescence” value in assay [2] came to 0.547.

In the case of `CN(C)c1cc(NC(=O)CNC(C)(C)C)c(O)c2c1C[C@H]1C[C@H]3[C@H](N(C)C)C(O)=C(C(N)=O)C(=O)[C@@]3(O)C(O)=C1C2=O` [Tigecycline], the “normalized GFP fluorescence” value in assay [1] amounted to 0.473. In addition, the “normalized DsRed fluorescence” value in assay [2] was found to be 0.779.

`C[n+]1ccccc1/C=N/O`: the “normalized GFP fluorescence” value in assay [1] is 0.332. Besides, the “normalized DsRed fluorescence” value in assay [2] is 0.9.

In the case of `NC(=O)C1(N2CCCCC2)CCN(CCCC(=O)c2ccc(F)cc2)CC1`, the “normalized GFP fluorescence” value in assay [1] was determined as 0.529. The “normalized DsRed fluorescence” value in assay [2] turned out to be 0.733.

`OCc1ccccc1O`: the “normalized GFP fluorescence” value in assay [1] came out at 0.351. Further, the “normalized DsRed fluorescence” value in assay [2] worked out at 0.713.

For the compound `CN1CCC(=C2c3ccccc3CCc3cccnc32)CC1`, the “normalized GFP fluorescence” value in assay [1] was determined as 0.396. For the same compound, the “normalized DsRed fluorescence” value in assay [2] was 0.798.

Consider `COc1cc2nccc(Oc3ccc(NC(=O)C4(C(=O)Nc5ccc(F)cc5)CC4)cc3)c2cc1OC` [Cabozantinib malate], for which the “normalized GFP fluorescence” value in assay [1] amounted to 0.367. Further, in assay [2], the “normalized DsRed fluorescence” value turned out to be 0.686.

Take `O=c1ccn([C@@H]2O[C@H](CO)[C@@H](O)[C@H]2O)c(=O)[nH]1` [Uridine]: the “normalized GFP fluorescence” value in assay [1] came out at 0.265. For the same compound, the “normalized DsRed fluorescence” value in assay [2] stood at 0.849.

In the case of `Cc1ccc(Nc2nccc(N(C)c3ccc4c(C)n(C)nc4c3)n2)cc1S(N)(=O)=O` [Pazopanib], in assay [1], the “normalized GFP fluorescence” value was 0.64. For the same compound, the “normalized DsRed fluorescence” value in assay [2] turned out to be 0.586.

Turning to `Cc1[nH+]cc(COP(=O)([O-])[O-])c(CN(CCN(CC(=O)[O-])Cc2c(COP(=O)([O-])O)c[nH+]c(C)c2O)CC(=O)[O-])c1O.[Mn].[Na+].[Na+].[Na+]`, the “normalized GFP fluorescence” value in assay [1] came out at 0.415. The “normalized DsRed fluorescence” value in assay [2] came out at 0.481.

Take `COc1ccc2c(c1)c(CC(=O)O)c(C)n2C(=O)c1ccc(Cl)cc1`: in assay [1], the “normalized GFP fluorescence” value was -0.013. Besides, in assay [2], the “normalized DsRed fluorescence” value is 0.261.

On to `C[C@@H]1C/C=C/C=C/C=C/C=C/[C@H](O[C@@H]2O[C@H](C)[C@@H](O)[C@H](N)[C@@H]2O)C[C@@H]2O[C@](O)(C[C@@H](O)C[C@H]3O[C@@H]3/C=C/C(=O)O1)C[C@H](O)[C@H]2C(=O)O`, for which the “normalized GFP fluorescence” value in assay [1] turned out to be 0.448. In addition, in assay [2], the “normalized DsRed fluorescence” value is 0.753.

Consider `CN(C)CCOC(C)(c1ccccc1)c1ccccn1` (stereo not drawn), for which the “normalized GFP fluorescence” value in assay [1] turned out to be 0.411. Further, the “normalized DsRed fluorescence” value in assay [2] was determined as 0.892.

`CC[C@@H]1C(=O)OC[C@@H]1Cc1cncn1C`: the “normalized GFP fluorescence” value in assay [1] amounted to 0.483. Moreover, in assay [2], the “normalized DsRed fluorescence” value stood at 0.892.

As to `C=C1CC[C@H](O)C/C1=C/C=C1\CCC[C@]2(C)[C@@H]([C@H](C)/C=C/[C@H](C)C(C)C)CC[C@@H]12`, the “normalized GFP fluorescence” value in assay [1] was 0.177. Besides, the “normalized DsRed fluorescence” value in assay [2] stood at 0.448.

For `CC(C(=O)O)c1ccc(N2Cc3ccccc3C2=O)cc1` (stereo not drawn), the “normalized GFP fluorescence” value in assay [1] was determined as 0.227. In assay [2], the “normalized DsRed fluorescence” value is 0.501.

On to `CC(=O)N(CC(O)CO)c1c(I)c(C(=O)NCCO)c(I)c(C(=O)NCC(O)CO)c1I` (stereo not drawn), for which the “normalized GFP fluorescence” value in assay [1] came out at 0.914. Also, the “normalized DsRed fluorescence” value in assay [2] came to 0.86.

Turning to `Cn1c(=O)c2c(ncn2C)n(C)c1=O`, the “normalized GFP fluorescence” value in assay [1] was 0.319. Further, the “normalized DsRed fluorescence” value in assay [2] is 0.708.

For the compound `O=C1C(O)=C([C@H]2CC[C@H](c3ccc(Cl)cc3)CC2)C(=O)c2ccccc21` [Atovaquone (Atavaquone)], the “normalized GFP fluorescence” value in assay [1] was found to be 0.714. The “normalized DsRed fluorescence” value in assay [2] was determined as 0.498.

In the case of `CNNCc1ccc(C(=O)NC(C)C)cc1`, the “normalized GFP fluorescence” value in assay [1] is 0.425. In addition, the “normalized DsRed fluorescence” value in assay [2] is 0.606.

`Oc1ncnc2[nH]ncc12`: the “normalized GFP fluorescence” value in assay [1] is 0.524. In addition, the “normalized DsRed fluorescence” value in assay [2] worked out at 0.531.

Consider `OCCOCCN1CCN(C2=Nc3ccccc3Sc3ccccc32)CC1` [Quetiapine fumarate (Seroquel)], for which, in assay [1], the “normalized GFP fluorescence” value turned out to be 0.0887. The “normalized DsRed fluorescence” value in assay [2] was 1.15.

With `COc1cc2nccc(Oc3ccc(NC(=O)Nc4cc(C)on4)c(Cl)c3)c2cc1OC` [Tivozanib (AV-951)], in assay [1], the “normalized GFP fluorescence” value was 0.445. Moreover, in assay [2], the “normalized DsRed fluorescence” value was determined as 1.09.

In the case of `O=c1[nH]c(=O)n([C@H]2C[C@H](O)[C@@H](CO)O2)cc1I`, the “normalized GFP fluorescence” value in assay [1] turned out to be 0.363. Also, the “normalized DsRed fluorescence” value in assay [2] was found to be 0.546.

`O=S(=O)(O)NC1CCCCC1`: the “normalized GFP fluorescence” value in assay [1] was determined as 0.457. In assay [2], the “normalized DsRed fluorescence” value was 0.493.

For `COc1ccc(OC)c(C(O)CNC(=O)CN)c1` (stereo not drawn), in assay [1], the “normalized GFP fluorescence” value came out at 0.301. Besides, the “normalized DsRed fluorescence” value in assay [2] amounted to 0.764.

For `CC1(C)O[C@@H]2C[C@H]3[C@@H]4CCC5=CC(=O)C=C[C@]5(C)[C@H]4[C@@H](O)C[C@]3(C)[C@]2(C(=O)CO)O1`, the “normalized GFP fluorescence” value in assay [1] worked out at 0.387. Moreover, in assay [2], the “normalized DsRed fluorescence” value came out at 1.36.

In the case of `COc1cc2nc(N3CCN(C(=O)C4COc5ccccc5O4)CC3)nc(N)c2cc1OC` (stereo not drawn) [Doxazosin mesylate], in assay [1], the “normalized GFP fluorescence” value is 0.0162. In assay [2], the “normalized DsRed fluorescence” value is 1.12.

On to `CN(C)C(=O)COC(=O)Cc1ccc(OC(=O)c2ccc(NC(=N)N)cc2)cc1` [Camostat Mesilate (FOY-305)], for which, in assay [1], the “normalized GFP fluorescence” value was determined as 0.0607. Besides, the “normalized DsRed fluorescence” value in assay [2] worked out at 0.818.

On to `CC(CN(C)C)CN1c2ccccc2CCc2ccccc21` (stereo not drawn), for which the “normalized GFP fluorescence” value in assay [1] turned out to be 0.0825. Also, in assay [2], the “normalized DsRed fluorescence” value came out at 1.55.

As to `CN1Cc2c(N)cccc2C(c2ccccc2)C1` (stereo not drawn), the “normalized GFP fluorescence” value in assay [1] came to 0.359. Further, in assay [2], the “normalized DsRed fluorescence” value turned out to be 0.781.

Take `Cc1cc(O)cc(C)c1Cl`: the “normalized GFP fluorescence” value in assay [1] is 0.0289. Moreover, the “normalized DsRed fluorescence” value in assay [2] came to 0.544.

As to `C[C@]12C=CC(=O)C=C1CC[C@@H]1[C@@H]2[C@@H](O)C[C@@]2(C)[C@H]1CC[C@]2(O)C(=O)COC(=O)CCC(=O)O`, the “normalized GFP fluorescence” value in assay [1] worked out at 0.461. Besides, in assay [2], the “normalized DsRed fluorescence” value was 1.04.

`Cc1ccc(S(=O)(=O)NC(=O)NN2CCCCCC2)cc1`: the “normalized GFP fluorescence” value in assay [1] stood at 0.372. For the same compound, the “normalized DsRed fluorescence” value in assay [2] is 0.655.

Regarding `O=C(O)CCNC(=O)c1ccc(/N=N/c2ccc(O)c(C(=O)O)c2)cc1`, the “normalized GFP fluorescence” value in assay [1] worked out at 0.565. Besides, the “normalized DsRed fluorescence” value in assay [2] was determined as 0.891.

For the compound `CC1Cc2ccccc2N1NC(=O)c1ccc(Cl)c(S(N)(=O)=O)c1` (stereo not drawn), the “normalized GFP fluorescence” value in assay [1] was 0.39. Besides, the “normalized DsRed fluorescence” value in assay [2] amounted to 0.625.

Consider `NC(=O)N1c2ccccc2C=Cc2ccccc21`, for which the “normalized GFP fluorescence” value in assay [1] was 0.497. In addition, the “normalized DsRed fluorescence” value in assay [2] was determined as 0.792.

Consider `NCCCCCC(=O)O`, for which the “normalized GFP fluorescence” value in assay [1] stood at 0.967. For the same compound, the “normalized DsRed fluorescence” value in assay [2] was determined as 0.727.
